# From PubChem
# UHRF1 binding: UHRF1 methylated DNA binding inhibitors, primary screen, counter-screen for MBD2 inhibitor project, biochemical, TR-FRET, human UHRF1, single concentration. E3 ubiquitin-protein ligase UHRF1 (Homo sapiens), Q96T88. UHRF1 binding to methylated oligo. inhibition, % at 4.4 µM. actives 0.75% (n = 370,000). AID 687016, 2013; in the data active means inhibition above about 21%;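 further: UHRF1 SRA domain binding a hemimethylated CpG hairpin DNA probe; 0% = median of test compound wells and 100% = reference inhibitor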
# PLC-gamma1 inh: PLC-gamma1 enzyme inhibitors, primary screen, biochemical, fluorescence, purified enzyme. 1-phosphatidylinositol 4,5-bisphosphate phosphodiesterase gamma-1 (Homo sapiens), P19174. fluorogenic substrate. inhibition, % at 12.2 µM. actives 0.84% (n = 370,000). AID 720700, 2013; in the data active means inhibition above about 9.5%
# LEDGF integ inh: blockers of LEDGF/p75-dependent integrase strand transfer – biochemical, TR-FRET, high throughput, primary screen | TR-FRET IN-LEDGF/p75 DNA integration, Eu/Cy5 | inhibition, % at 3.7 µM | actives 0.64% (n = 370,000) | AID 743269, 2014;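 active means inhibition above the screen-wide mean plus 3 SD, cut at about 13% in these data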;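 further: signal is the Cy5 over europium emission ratio at 671 and 618 nm; 0% = plate median of compound wells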
# PLCb3 inh: human PLC-beta3 inhibitors, primary screen, biochemical, fluorescence; inhibition, % at 12.2 µM; actives 0.18% (n = 370,000); Purified PLC-beta3, fluorogenic substrate; in the data active means inhibition above about 11%;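 further: 0% = median of compound wells on plate and 100% = full blocker control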
# MBD2 DNA inh: inhibitors of MBD2 binding to methylated DNA, primary screen, biochemical, TR-FRET, DNA-binding domain, human; actives 0.31% (n = 370,000); AID 686964, 2013; inhibition, % at 4.4 µM; MBD2 binding to methylated oligonucleotide; Methyl-CpG-binding domain protein 2 (Homo sapiens), Q9UBB5; in the data active means inhibition above about 13%
# Starred values were filed as active, the others as inactive. Shown are actives, neighbours in structure and some others; about 2.4% of the full set was active somewhere.
SMILES,UHRF1 binding,PLC-gamma1 inh,LEDGF integ inh,PLCb3 inh,MBD2 DNA inh
COc1ccc2c(c1)CNC2CS(=O)(=O)NCc1ccc(F)cc1 (stereo not drawn),-2.4,-13.5,-2.4,-24.0,-4.2
COC(=O)C1=C(C)N(Cc2ccccc2)C(=O)N[C@H]1c1cccc(F)c1,5.3,-1.8,-3.5,1.9,-1.7
Cc1cc(C)n(-c2ccc(C(=O)N3CCN(c4ccccn4)CC3)cc2)n1,-0.5,10.3*,5.0,1.1,-2.1
COc1ccc(CCN2CCCC(CN(C)Cc3cc(Cl)c(O)c(OC)c3)C2)cc1 (stereo not drawn),53.7*,-1.9,0.6,-4.3,-1.4
Cc1ccc(S(=O)(=O)n2ccc(-c3c(-c4ccc(F)cc4)noc3C)n2)cc1,-1.8,-1.1,0.1,2.7,-0.6
COC(=O)[C@]12C[C@H](CC(=O)NCCC(C)C)C(=O)N(CCc3ccc(OC)c(OC)c3)C1=C[C@H](C(C)C)O[C@@H]2C1CC1,3.5,2.0,-2.2,2.4,4.0
CC(C)(C)Cc1c(-c2ccccc2)nc2ccc(Cl)cn12,20.9*,-2.5,-3.9,-2.1,8.9
C[C@H](CO)N1C[C@H](C)[C@H](CN(C)C(=O)OCc2ccccc2)OCc2cnnn2CCCC1=O,23.8*,-0.3,-3.1,1.4,3.6
O/N=C1\CCC\C1=C/c1ccco1,6.1,-24.6,7.2,-21.8,-3.0
Cc1ccc(S(=O)(=O)N(C)C)cc1NC(=O)CCc1c[nH]c2ccccc12,-2.4,2.6,3.8,0.9,5.1
CCOC(=O)c1csc(-c2ccc(OC)c(OC)c2)n1,1.6,-1.9,-5.0,-0.9,1.8
c1ccc(CN2CN=C(Nc3nc4ccccc4s3)NC2)cc1,0.2,3.7,2.6,1.8,-3.7
N=C1C(c2nc3ccccc3s2)=C(O)CN1NC(=O)c1ccco1,39.4*,-4.2,-2.5,-14.5,-2.4
COc1ccc(C(N)c2csc(Nc3cc(Oc4ccccc4)ncn3)n2)cc1 (stereo not drawn),-0.1,-0.2,3.5,1.5,0.2
O[C@H](COc1ccc(OC(F)(F)F)cc1)CN1CCC(C(O)(c2ccccc2)c2ccccc2)CC1,-0.5,0.5,2.5,-1.4,5.5
Cc1ccc(NC(=O)CN(C)C(=O)CSc2nccn2C)cc1,4.1,13.6*,-3.0,6.7,3.9
COc1ccc(Nc2cccc3ccccc23)cc1,21.3*,-215.7,3.5,-283.9,3.3
Cc1ccc(CSc2nc3c(c(=O)[nH]2)CCC3)cc1,57.7*,1.5,1.6,1.8,0.6
O=S1(=O)CCN2C(c3ccc4c(c3)CCCC4)=CSC2=N1,5.7,0.9,1.7,11.2*,-1.9
Cc1ccc2[nH]c(O)c(N=NC(=O)c3ccc(NS(=O)(=O)c4cccs4)cc3)c2c1,-3.6,0.7,-0.7,-7.0,-8.2
Cc1ccccc1CS(=O)(=O)Cc1ccc(C(=O)Nc2cccc(Cl)c2F)o1,0.2,-0.5,-0.2,-4.5,-8.8
Cc1ccccc1NC(=O)Cc1nc(COC(=O)COc2cccc(C)c2C)cs1,2.9,11.7*,0.6,-10.5,-0.2
COc1ccc(CCNCC(=O)Nc2c(C)cc(C)cc2C)cc1OC,20.8*,0.8,0.4,-2.4,4.5
Cc1ccc(-c2cnc(NC(=O)c3cccc(Br)c3)s2)c(C)c1,25.6*,-4.6,-1.8,-5.3,13.0
CCO[C@H]1OC(C(=O)N2CCN(Cc3ccc4c(c3)OCO4)CC2)=C[C@@H](c2cn(C(C)=O)c3ccccc23)[C@@H]1CCCO,-0.8,-2.9,-1.7,-3.8,-2.3
O=S(=O)(CC1NCc2ccccc21)NCCc1ccccc1 (stereo not drawn),-9.1,-1.6,2.3,-2.0,-3.7
COc1cccc(N2CC(O)=C(c3nc4ccccc4s3)C2=N)c1,22.8*,-66.5,-3.3,-60.9,-1.0
CCCCCN1CCCCC(NC(=O)CSc2ccccc2)C1=O (stereo not drawn),0.0,-0.5,-1.4,2.1,-0.1
